This is a sample that favours compounds with a hit; in the whole collection about 12% have one here.
Insulin prom inh: TRM-6 insulin promoter activity inhibition. AID 1273. TRM-6 cells (human fetal islet line), insulin promoter-eGFP reporter, imaging; reporter expression induced with tamoxifen. inhibition, % at 2 µM. 130,000 compounds, 0.9% hits;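 active = inhibition above the mean plus 3 SD, with well images judged a real hit on visual review, cut at about 60% in these data, passing the limit was not always enough; inconclusive = inhibition over the cutoff but images rejected on review; inactive = inhibition not above the cutoff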
WT yeast gro inh: growth inhibition of WT yeast, mitochondrial fusion screen; mitochondrial fusion phenotypic screen, WT strain; inhibition, % at 10 µM; 190,000 compounds, 2.1% hits; in the data active = inhibition above about 58%; tested in S. cerevisiae
Insulin prom up: MIN6 insulin promoter up-regulation; MIN6 insulin promoter-GFP reporter, high-content imaging; stronger effect = higher value; z-score at 5 µM; 190,000 compounds, 0.3% hits;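 active = z-score above 3 at 5 µM with at least 500 cells counted in the well; inconclusive = wells under 500 cells, flagged as cytotoxic or low count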
ROMK primary: modulators of human ROMK potassium channel | P48048 | Tet-inducible ROMK, thallium flux fluorescence; actives lie on both sides | B-score at 10 µM | 130,000 compounds, 2% hits | AID 1918;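 active = signal ratio slope over the read window, or its plate-corrected B-score, at least 3 SD from the plate mean, either direction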;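 also: B-score of the F/F0 ratio slope over 7 to 12 s after thallium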
L major viab: inhibitors of Leishmania major promastigote growth. Leishmania major promastigotes, resazurin fluorescence viability. inhibition, % at 10 µM. 200,000 compounds, 9% hits. AID 1063; in the data active = inhibition above about 50%;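 also: promastigotes grown with compound for 44 hours at 28 °C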
Cl transport mod: modulators of human KCC2 chloride dependent transport; 190,000 compounds, 2.2% hits; B-score of Tl+ flux slope (higher = more flux/activation; lower = inhibition) at 10 µM; KCC2 cells, thallium flux FluoZin-2 fluorescence; Q9H2X9;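 active = thallium flux slope and its plate-corrected score both differing from the plate sample mean at a set confidence after two filtering rounds, in either direction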;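 also: slope of fluorescence scaled to starting intensity during 10 to 20 s after thallium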
Of the large screens only hits and unclear results are named; the others gave an inactive call.

COc1cccc(OC)c1OCCCOc1ccc(C)cc1Br	WT yeast gro inh 66.8 (no result: ROMK primary)
Cc1ccc(NC(=O)N(CCCN2CCOCC2)Cc2cccnc2)cc1C	L major viab 64.6 (no result: Insulin prom inh, ROMK primary)
CCN(CC#CCC(O)(c1ccccc1)C1CCCC1)C(C)C (stereo not drawn)	L major viab 68 (no result: ROMK primary)
CCC(C)(C)C(=O)Nc1ccc(OC)cc1[N+](=O)[O-]	Insulin prom inh 100 (no result: ROMK primary)
N#CC1=CN(Cc2ccccc2)C=C(/C=N/Nc2ccccc2)C1	L major viab 97.5 (no result: Insulin prom inh, Insulin prom up)
COc1cc(/C=C2\S/C(=N/S(=O)(=O)c3ccc(C)cc3)NC2=O)c([N+](=O)[O-])cc1OC	Cl transport mod -6.51
Cc1ccc(Nc2nc(CSc3nnc(-c4ccccc4)n3C)cs2)cc1	L major viab 95
COc1cccc2cc(C(=O)N3CCN(c4ccccn4)CC3)c(=O)oc12	none (no result: Insulin prom up)
Cc1ccc(S(=O)(=O)c2c(N)n(/N=C/c3ccco3)c3nc4ccccc4nc23)cc1	L major viab 58.9 (no result: Insulin prom up, ROMK primary)
C=CCc1ccccc1OCC(O)CN1CCN(CCN2C(=O)c3cccc4cccc(c34)C2=O)CC1 (stereo not drawn)	L major viab 100 (no result: ROMK primary)
COc1ccc(NC(=O)c2ccc(NC(=O)C(C)C)cc2)c([N+](=O)[O-])c1	none
CC1(C)NC(=O)N(CC(=O)OCC(=O)Nc2cc(S(=O)(=O)N3CCCCC3)ccc2Cl)C1=O	L major viab 70 (no result: ROMK primary)
Cc1sc(NC(=O)CN(CCc2ccccc2)C(=O)C2CC2)c(C(N)=O)c1C	none (no result: Insulin prom inh)
COC(=O)c1cc2c(ccn2-c2ccc(F)cc2)n1CC(C)C	L major viab 98.4 (no result: ROMK primary)
CCOc1ccccc1N1CCN(C(=O)CC(C)(C)C)CC1	none (no result: Insulin prom inh)
O=C(Nc1cnc2ccccn2c1=O)c1ccc(Cl)cc1Cl	none
Cc1ccccc1-n1c(SCc2csc(Nc3ccccc3)n2)nnc1-c1cccnc1	L major viab 65 (no result: Insulin prom inh, ROMK primary)
CC1CC2(CCCCC2)Nc2ccc3ccccc3c21 (stereo not drawn)	none
COc1ccc(NC(=O)CC2C(=O)N(c3cccc(OC)c3)C(=O)N2C2CCCCC2)cc1 (stereo not drawn)	none (no result: ROMK primary)
Cc1ccc(-c2nc(-c3ccc(Cl)cc3)sc2CC(=O)O)c(C)c1	none (no result: Insulin prom inh)
CCOC(=O)C1=CN(Cc2ccc(OC)cc2)C=C(C(=O)OCC)C1c1cccs1	L major viab 100 (no result: Insulin prom inh)
Cc1c(Cl)cccc1NC(=O)CCC(=O)NNC(=O)CCC(=O)O	none
CCn1c(SCC(N)=O)nc2sc3c(c2c1=O)CCCC3	Cl transport mod 59.6 (no result: ROMK primary)
C=CCOc1c(Cl)cc(/C=N/O)cc1OC	none (no result: ROMK primary)
CN(C)c1ccc(C(=O)/C=C/c2ccc(Br)cc2)cc1	L major viab 90
CC1CCN(CC(O)COCCC23CC4CC(CC(C4)C2)C3)CC1 (stereo not drawn)	L major viab 95 (no result: ROMK primary)
COc1ccccc1NC(=S)N(Cc1ccccc1)Cc1cccnc1	none
CC1(C)CC(N2CCCCC2)=CC(=[N+]2CCCCC2)C1	Insulin prom up inconclusive, L major viab 100.1
CC(=O)C1=C(O)C(=O)N(CCN(C)C)C1c1ccc(Cl)cc1 (stereo not drawn)	none (no result: ROMK primary)
CCOC(=O)c1c(C)oc2c1c(C=NCCO)c(O)c1ccccc12	none (no result: Insulin prom inh, ROMK primary)
CN(C(=O)c1ccno1)c1nnc(-c2ccccn2)s1	none (no result: Insulin prom up)
FC(F)(F)c1ccccc1NC1=NCCC1	none
Cc1ccc(-n2cc(CNCCCn3ccnc3C)c(-c3ccc(F)cc3)n2)cc1	L major viab 100 (no result: Insulin prom inh, Cl transport mod)
CCOc1ccc(OCCNC2CCCC2)cc1	L major viab 84
Cc1ccc(S(=O)(=O)NCCNC(=O)C2CCCNC2=O)cc1 (stereo not drawn)	none (no result: ROMK primary)
CN1CCN(c2ccc(S(=O)(=O)N3CCCCC3)cc2NC(=O)c2ccc(C#N)cc2)CC1	none (no result: Insulin prom inh)
CCOC(=O)Cn1c(=O)c(C#N)cn(C(C)C)c1=O	none (no result: Insulin prom inh, WT yeast gro inh, ROMK primary, L major viab, Cl transport mod)
Fc1ccc(OCCCCCN2CCCC2)cc1	L major viab 87 (no result: Insulin prom inh)

Bioassay records from PubChem.
